Among the test systems are DU-145 prostate; K-562 leukemia; MALME-3M melanoma; MDA-MB-231 breast; RXF 393 renal; SF-268 CNS; SF-295 CNS; SF-539 CNS; UACC-257 melanoma; M14 melanoma; HCT-15 colon; HT29 colon; SNB-75 CNS; SNB-19 CNS; PC-3 prostate; SK-MEL-5 melanoma; UACC-62 melanoma; LOX IMVI melanoma; SK-MEL-28 melanoma.
Holding throughout (experiment): NCI-60 one-dose screen, 48 h (100 = growth as untreated, 0 = no growth, -100 = all killed)
Settings in all cases: 10 µM unless noted

SMILES strings stand for the structures. The panel holds about 83,000 compounds, 20% with a hit somewhere; the sample as a whole holds those more often.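 Activity criterion: percent growth below 10, measured after cells in 96-well plates were exposed to a single compound concentration for 48 hours.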 Unmarked numbers belong to inactive results. Active and inactive are the calls of the source.

Take `Nc1ncnc2c1N=C(c1ccc3c(c1)OCO3)CC(c1cccc(Nc3ccnc4cc(Cl)ccc34)c1)N2` (stereo not drawn): the growth is 63.1% with DU-145 prostate; 2.1% (active) in the test with K-562 leukemia; 97.3% with MALME-3M melanoma; 70.1% with MDA-MB-231 breast; 72.2% in the test on RXF 393 renal; 69.3% in the test on SF-268 CNS. Further, the growth was 46.6% in the test with SF-295 CNS; 86.3% in the test with SF-539 CNS; 59.3% in the test with UACC-257 melanoma; 57.3% in the test with M14 melanoma; 36.4% with HCT-15 colon; 27.8% with HT29 colon. The growth was 74.6% with SNB-75 CNS; 58.2% with SNB-19 CNS; 54.2% in the test on PC-3 prostate; 53.4% in the test with SK-MEL-5 melanoma; 57% with UACC-62 melanoma; 27.2% with LOX IMVI melanoma. In the test on SK-MEL-28 melanoma, the growth is 91.3%.
With `CC(C)(C)[Si](C)(C)O[C@H]1C(=O)C=CN2CC=C[C@@H]12`, the growth was 108% [100 µM] in the test on DU-145 prostate; 105% [100 µM] in the test with K-562 leukemia; 106% [100 µM] in the test on MALME-3M melanoma; 105% [100 µM] in the test with MDA-MB-231 breast; 109% [100 µM] in the test on RXF 393 renal; 101% [100 µM] in the test with SF-268 CNS. Also, the growth was 94.1% [100 µM] in the test with SF-295 CNS; 99.4% [100 µM] in the test with SF-539 CNS; 93.6% [100 µM] in the test on UACC-257 melanoma; 108% [100 µM] in the test on M14 melanoma; 104% [100 µM] in the test with HCT-15 colon; 106% [100 µM] with HT29 colon. Also, the growth with SNB-75 CNS is 91% [100 µM]; in the test on SNB-19 CNS, 89.1% [100 µM]; in the test on PC-3 prostate it was 91.9% [100 µM]; with SK-MEL-5 melanoma, 106% [100 µM]; in the test on UACC-62 melanoma, 85.3% [100 µM]; with LOX IMVI melanoma it was 102% [100 µM]. For the same compound, in the test with SK-MEL-28 melanoma, the growth is 117% [100 µM].
`Oc1c(Cl)cc(Cl)c2ccc(Cn3cc(-c4ccc(C(F)(F)F)cc4)nn3)nc12`: the growth in the test with DU-145 prostate is 48.9%; in the test with K-562 leukemia it was 4.56% (active); in the test on MALME-3M melanoma it was 45.5%; with MDA-MB-231 breast it was 86.7%; with RXF 393 renal it was 5.98% (active); in the test on SF-268 CNS, 83.9%. Also, the growth in the test with SF-295 CNS is 104%; in the test with SF-539 CNS it was 69.4%; with UACC-257 melanoma, 58.1%; with M14 melanoma, 55.5%; with HCT-15 colon, 31.3%; in the test on HT29 colon, 74.2%. Besides, the growth was 74.1% in the test with SNB-75 CNS; 93.3% with SNB-19 CNS; 74.6% in the test with PC-3 prostate; 98.8% with SK-MEL-5 melanoma; 73.9% with UACC-62 melanoma; 9.23% (active) in the test with LOX IMVI melanoma. Also, the growth in the test on SK-MEL-28 melanoma is 51.2%.
With `COCCNC(=O)c1ccc(-c2nc3ccc4[nH]ncc4c3c3c2CCCC3)cc1`, the growth in the test on DU-145 prostate is 41.3%; in the test on K-562 leukemia, 24.9%; in the test on MALME-3M melanoma it was 30.5%; in the test on MDA-MB-231 breast it was 50.4%; in the test with RXF 393 renal, 11.8%; in the test on SF-268 CNS, 32.4%. Further, the growth in the test on SF-295 CNS is 32.5%; in the test on SF-539 CNS, 12.2%; with UACC-257 melanoma, 71.2%; with M14 melanoma, 35.1%; with HCT-15 colon, 19.3%; with HT29 colon, 44.5%. The growth was -6.65% (active) with SNB-75 CNS; 67.7% in the test on SNB-19 CNS; 34.8% in the test with PC-3 prostate; 44.8% with SK-MEL-5 melanoma; 21.4% in the test with UACC-62 melanoma; 29.1% in the test on LOX IMVI melanoma. The growth in the test with SK-MEL-28 melanoma is 39.6%.
On to `CCCCC(=O)c1ccco1`, for which the growth in the test on DU-145 prostate is 98.6%; with K-562 leukemia it was 104%; in the test on MALME-3M melanoma, 103%; in the test with MDA-MB-231 breast, 98.7%; with RXF 393 renal, 97.6%; with SF-268 CNS, 96%. The growth was 101% with SF-295 CNS; 99.5% in the test with SF-539 CNS; 105% with UACC-257 melanoma; 90.6% in the test with M14 melanoma; 102% with HCT-15 colon; 103% in the test on HT29 colon. The growth in the test on SNB-75 CNS is 86.8%; in the test with SNB-19 CNS, 86.4%; in the test on PC-3 prostate it was 85.8%; with SK-MEL-5 melanoma it was 98.8%; in the test with UACC-62 melanoma, 94.9%; with LOX IMVI melanoma, 99.6%. The growth in the test on SK-MEL-28 melanoma is 103%.
`CN1C(=O)/C(=C/c2ccc(C(=O)Nc3ncc(Cc4ccc(Cl)cc4)s3)cc2)SC1=S`: the growth in the test with DU-145 prostate is 47.1%; in the test with K-562 leukemia, 38.4%; in the test with MALME-3M melanoma it was 50.9%; with MDA-MB-231 breast, 58%; in the test on RXF 393 renal, 48.3%; in the test on SF-268 CNS, 56.8%. Further, the growth in the test with SF-295 CNS is 33%; in the test with SF-539 CNS it was 47.3%; in the test on UACC-257 melanoma, 67.1%; with M14 melanoma, 16.3%; in the test on HCT-15 colon it was 21.7%; in the test on HT29 colon, 20.2%. Moreover, the growth is 52.1% in the test with SNB-75 CNS; 69.3% in the test on SNB-19 CNS; 55.1% in the test with PC-3 prostate; 26.2% in the test with SK-MEL-5 melanoma; 21.4% in the test with UACC-62 melanoma; 18% in the test on LOX IMVI melanoma. In the test on SK-MEL-28 melanoma, the growth was 60.2%.
For the compound `COC(=O)c1cc(-c2ccc(S(C)(=O)=O)cc2)[nH]c1N/N=C/c1c(Cl)cccc1Cl`, the growth in the test with DU-145 prostate is 4.36% (active); with K-562 leukemia, -1.67% (active); in the test on MALME-3M melanoma, 4.13% (active); with MDA-MB-231 breast, 50.9%; in the test with RXF 393 renal, -2.32% (active); in the test with SF-268 CNS, 37.1%. Also, the growth with SF-295 CNS was -28.2% (active); in the test on SF-539 CNS, -19.8% (active); in the test on UACC-257 melanoma, 60.3%; in the test with M14 melanoma, -8.67% (active); with HCT-15 colon, 26.2%; in the test on HT29 colon it was 14.5%. Besides, the growth in the test on SNB-75 CNS was 10.1%; with SNB-19 CNS it was 22.8%; in the test on PC-3 prostate it was 15.6%; in the test on SK-MEL-5 melanoma it was 25.7%; in the test on UACC-62 melanoma it was 58%; in the test on LOX IMVI melanoma it was 43.6%. The growth with SK-MEL-28 melanoma was 28.2%.
Take `COC(=O)c1cc(-c2ccc(OC)cc2)[nH]c1N/N=C/c1c(Cl)cccc1Cl`: the growth with DU-145 prostate was -26.2% (active); with K-562 leukemia it was 0.823% (active); in the test with MALME-3M melanoma it was 24.7%; in the test with MDA-MB-231 breast, 7.56% (active); in the test with RXF 393 renal, -44.2% (active); with SF-268 CNS it was 13.8%. For the same compound, the growth in the test with SF-295 CNS was -28.2% (active); with SF-539 CNS, -38.8% (active); in the test on UACC-257 melanoma it was 14.2%; with M14 melanoma, -59.3% (active); with HCT-15 colon it was 16.4%; in the test with HT29 colon, -56.5% (active). In addition, the growth in the test on SNB-75 CNS is -10.6% (active); in the test with SNB-19 CNS, 19.1%; in the test with PC-3 prostate, 16.2%; with SK-MEL-5 melanoma, -2.73% (active); with UACC-62 melanoma, 21.3%; in the test with LOX IMVI melanoma it was 24.2%. The growth with SK-MEL-28 melanoma is 34%.
As to `Cc1ccccc1Cn1cnc2ccc(-c3cc(NC(=O)c4ccc(NC5CCN(C)CC5)cc4)n[nH]3)cc21`, the growth was 90.8% in the test with DU-145 prostate; 15.8% in the test on K-562 leukemia; 31.6% with MALME-3M melanoma; 61.3% with MDA-MB-231 breast; 4.62% (active) in the test with RXF 393 renal; 69.2% in the test with SF-268 CNS. Besides, the growth in the test on SF-295 CNS is 89.9%; in the test on SF-539 CNS, 27.4%; in the test on UACC-257 melanoma, 81%; with M14 melanoma, 82.9%; with HCT-15 colon, 102%; with HT29 colon, 56.6%. In addition, the growth was -11.4% (active) in the test with SNB-75 CNS; 95% in the test on SNB-19 CNS; 68.8% in the test with PC-3 prostate; 79.3% in the test with SK-MEL-5 melanoma; 73.2% with UACC-62 melanoma; 56.7% in the test with LOX IMVI melanoma. Also, the growth in the test on SK-MEL-28 melanoma is 92.2%.
Take `COC(=O)[C@H]1CCCN1C[C@@H](O)CN1C(=O)/C(=C\c2cc(OC)c(OC)c(OC)c2)c2ccccc21`: the growth with DU-145 prostate was 99.6%; in the test on K-562 leukemia, 81.4%; in the test with MALME-3M melanoma it was 100%; in the test with MDA-MB-231 breast, 102%; in the test on RXF 393 renal, 114%; in the test with SF-268 CNS, 99.8%. In addition, the growth in the test with SF-295 CNS is 105%; in the test with SF-539 CNS, 111%; in the test on UACC-257 melanoma, 90.6%; in the test with M14 melanoma, 97.3%; in the test on HCT-15 colon it was 98%; with HT29 colon it was 110%. Moreover, the growth with SNB-75 CNS is 86%; with SNB-19 CNS it was 95.9%; in the test on PC-3 prostate, 91.4%; with SK-MEL-5 melanoma it was 103%; in the test on UACC-62 melanoma it was 95.2%; in the test on LOX IMVI melanoma, 97.2%. Also, the growth in the test with SK-MEL-28 melanoma was 123%.
For the compound `O=C(CCCCC1CCSS1)Nc1ncnc2n[nH]c(-c3ccc(Oc4ccccc4)cc3)c12` (stereo not drawn), the growth with DU-145 prostate was 65.6%; in the test on K-562 leukemia, 9.6% (active); with MALME-3M melanoma it was 109%; in the test with MDA-MB-231 breast it was 68.3%; with RXF 393 renal, 113%; in the test on SF-268 CNS, 72.4%. Moreover, the growth in the test with SF-295 CNS was 102%; with SF-539 CNS, 106%; with UACC-257 melanoma, 95.2%; with M14 melanoma, -62.8% (active); in the test with HCT-15 colon, 95.8%; in the test on HT29 colon, 88.3%. Further, the growth is 135% in the test with SNB-75 CNS; 114% with SNB-19 CNS; 90.2% with PC-3 prostate; 87.9% in the test with SK-MEL-5 melanoma; 70.4% in the test with UACC-62 melanoma; 5.87% (active) with LOX IMVI melanoma. For the same compound, the growth with SK-MEL-28 melanoma is 47%.
For `O=C(/C=C/c1ccccc1)c1cccc(OCCCOc2cccc(C(=O)/C=C/c3ccccc3)c2)c1`, the growth in the test on DU-145 prostate is 100%; with K-562 leukemia it was 46.4%; in the test on MALME-3M melanoma, 107%; in the test on MDA-MB-231 breast, 97.4%; in the test on RXF 393 renal it was 94.9%; in the test with SF-268 CNS it was 104%. The growth is 94.2% in the test with SF-295 CNS; 107% in the test with SF-539 CNS; 96.4% with UACC-257 melanoma; 95% with M14 melanoma; 57.4% with HCT-15 colon; 52.4% with HT29 colon. Also, the growth with SNB-75 CNS is 93.9%; in the test on SNB-19 CNS, 85.7%; with PC-3 prostate it was 82.8%; in the test with SK-MEL-5 melanoma, 100%; in the test with UACC-62 melanoma, 87.3%; with LOX IMVI melanoma, 58.1%. The growth in the test with SK-MEL-28 melanoma is 102%.
